697 NFkB inh: lowers PMA/ionomycin-induced NF-kB signal in 697 B cells; 697 B-cell NF-kB luciferase reporter, 16 h; inhibition, % at 4 µM; actives 0.33% (n = 330,000); in the data active = inhibition above about 35%
CSC inhib: blocks cancer stem cells; cancer stem cell-like cells viability, luminescence; inhibition, % at 7.5 µM; actives 1.1% (n = 300,000); AID 2717; in the data active = inhibition above about 75%; tested in HMLE shEcad cells
Beta cell apopt: blocks beta cell apoptosis. AID 435005. actives 0.8% (n = 300,000). INS-1E cytokine-induced death, ATP luminescence, 48 h; percent of positive-control rescue, neutral wells zero. protection from apoptosis, % (test concentration not listed);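 active = Every replicate reaches about 75%, or at least half do and their mean reaches it too, limit read from the data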;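 note: 0% = cytokine-treated negative control wells and 100% = positive control rescue; higher means more ATP so stronger rescue from cytokine killing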
Mdm2 MdmX PPI: disrupts the human Mdm2-MdmX interaction. O15151+Q00987. SaOS-2 split-luciferase Mdm2/MdmX complementation, luminescence. inhibition, % at 8 µM. actives 3% (n = 330,000). AID 485346;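 active = inhibition of at least 50% at 8 µM in the primary screen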
Target sequence (O15151 whole entry, looked up): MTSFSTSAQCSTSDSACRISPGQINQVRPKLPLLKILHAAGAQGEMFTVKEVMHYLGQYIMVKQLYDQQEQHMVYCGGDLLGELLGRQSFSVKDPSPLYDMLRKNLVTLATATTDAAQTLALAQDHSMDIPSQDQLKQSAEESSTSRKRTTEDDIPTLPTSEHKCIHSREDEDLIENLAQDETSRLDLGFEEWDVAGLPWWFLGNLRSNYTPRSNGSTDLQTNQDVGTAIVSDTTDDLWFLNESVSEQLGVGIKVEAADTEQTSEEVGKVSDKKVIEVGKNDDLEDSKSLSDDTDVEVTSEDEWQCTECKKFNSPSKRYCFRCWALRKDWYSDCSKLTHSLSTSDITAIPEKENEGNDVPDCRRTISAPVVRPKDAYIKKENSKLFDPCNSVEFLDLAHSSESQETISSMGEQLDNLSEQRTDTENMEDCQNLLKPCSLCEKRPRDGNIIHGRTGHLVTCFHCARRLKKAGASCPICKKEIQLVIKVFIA
Target sequence (Q00987 whole entry, looked up): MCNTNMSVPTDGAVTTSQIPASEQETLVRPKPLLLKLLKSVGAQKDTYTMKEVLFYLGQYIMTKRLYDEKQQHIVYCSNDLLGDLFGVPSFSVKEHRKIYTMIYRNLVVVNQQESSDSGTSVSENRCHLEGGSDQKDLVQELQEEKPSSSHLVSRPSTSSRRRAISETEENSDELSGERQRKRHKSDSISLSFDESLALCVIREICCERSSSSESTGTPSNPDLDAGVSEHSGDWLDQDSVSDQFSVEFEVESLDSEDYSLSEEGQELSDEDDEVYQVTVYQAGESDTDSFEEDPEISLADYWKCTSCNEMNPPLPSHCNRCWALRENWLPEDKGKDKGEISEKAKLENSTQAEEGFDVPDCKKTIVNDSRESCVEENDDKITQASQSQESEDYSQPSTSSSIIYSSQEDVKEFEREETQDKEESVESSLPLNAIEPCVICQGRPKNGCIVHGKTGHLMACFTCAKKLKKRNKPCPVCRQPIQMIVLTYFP
Jurkat NFkB inh: lowers PMA/ionomycin-induced NF-kB signal in Jurkat cells. PMA/ionomycin-induced NF-kB luciferase reporter, luminescence. inhibition, % at 4 µM. actives 0.53% (n = 330,000); in the data active = inhibition above about 50%
Gli-Sufu block: antagonists of Gli-Sufu signaling | Sufu-KO-LIGHT fibroblasts, Gli luciferase reporter luminescence | inhibition, % at 5 µM | actives 0.74% (n = 340,000);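 active = inhibition above about 55%, limit read from the data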;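 note: 0% = DMSO-treated cells and 100% = wells with medium but no cells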
697 NFkB conf: lowers PMA/ionomycin-induced NF-kB signal in 697 B cells. shares compounds with 697 NFkB inh. 697 B-cell NF-kB luciferase, 16 h. inhibition, % at 4 µM. actives 35% (n = 2,000); in the data active = inhibition mostly above about 28%, no sharp cut-off; inactive = mostly below about 22%
Mdm2 MdmX conf: human Mdm2/MdmX binding inhibition, confirmed; luminescent assay; shares compounds with Mdm2 MdmX PPI; inhibition, % at 8 µM; AID 489028; actives 55% (n = 10,000); in the data active = inhibition above about 40%
FLuc counter: inhibits full-length luciferase, flagging false Mdm2/MdmX hits. inhibition, % at 8 µM. AID 504607. actives 77% (n = 6,200). SaOS-2 full-length luciferase counterscreen, luminescence. shares compounds with Mdm2 MdmX PPI;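 active = mean inhibition at 8 µM reaching about 37%, which flags the compound as non-specific, limit read from the data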;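 note: p53-null SaOS-2 cells with luciferase driven by a doxycycline-inducible promoter; compound on cells about two nights before reading with doxycycline added after day one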
Starred values were filed as active, the others as inactive; i = inactive; / = no result given. A selection: hits, their analogues and other compounds. The true share with any hit is near 4.5%.

SMILES | 697 NFkB inh | CSC inhib | Beta cell apopt | Mdm2 MdmX PPI | Jurkat NFkB inh | Gli-Sufu block | 697 NFkB conf | Mdm2 MdmX conf | FLuc counter
CCOC(=O)Cn1c(-c2ccccn2)nc2ccccc21 | 18 | -9 | -9 | 16 | 10 | 3 | / | / | /
COc1cc(-c2nc(S(=O)(=O)c3ccc(C)cc3)c(N3CCOCC3)o2)cc(OC)c1OC | 42* | 3 | 0 | 31 | 3 | -10 | 20 | / | /
Cc1cc(C(F)(F)F)c(C#N)c(SCC(=O)Nc2nc3ccccc3s2)n1 | i | 25 | 17 | 66* | -77 | 16 | -298 | 82* | 142*
Cc1cccc(NC(=O)[C@H](Cc2c[nH]c3ccccc23)NC(=O)[C@@H]2Cc3ccccc3CN2)c1 | i | 42 | / | 95* | -65 | -48 | 1 | 79* | 27
COc1ccc2cc(C3(C)NC(=O)N(CC(=O)NCC(F)(F)F)C3=O)ccc2c1 (stereo not drawn) | 1 | -12 | 0 | 16 | -2 | 3 | / | / | /
CCC(C)(C)c1ccc(OCCCC[n+]2ccccc2)c(C(C)(C)CC)c1 | 78* | 105* | 114* | 84* | 45 | / | 34* | 94* | 56*
CN(Cc1nc(-c2ccc(Cl)cc2)no1)C(=O)c1ccc2c(c1)OCO2 | -23 | -6 | -6 | -5 | 12 | -8 | / | / | /
CS(=O)(=O)Nc1ccc(C(=O)NC2CCCCC2)cc1 | 6 | -10 | -7 | -8 | 13 | -2 | / | / | /
COc1ccc(N=C2C(=Nc3ccc(OC)cc3)N(c3ccccc3)C(=S)N2C(=O)c2ccc(Cl)cc2)cc1 | -1 | -11 | 7 | -21 | -26 | -111 | / | / | /
COc1ccc(NC(=O)NCc2ccccn2)c(OC)c1 | 9 | 5 | -2 | 5 | 10 | 7 | / | / | /
Nc1cc(Cl)nc(N/N=C/c2ccc([N+](=O)[O-])cc2)n1 | 41* | -8 | 10 | -12 | 2 | 10 | 11 | / | /
CC(C)c1nnc(NC(=O)CCS(=O)(=O)Cc2ccccc2)s1 | 7 | -2 | -17 | 15 | 2 | -19 | / | / | /
Cc1cc(C)n(CCN(C)C(=O)C2CCC(=O)N(CCN3CCOCC3)C2)n1 (stereo not drawn) | -8 | -11 | -2 | 3 | 3 | 3 | / | / | /
COc1cccc(NC(=O)c2ccccc2NS(C)(=O)=O)c1 | 10 | -2 | / | 4 | 2 | -14 | / | / | /
C(=C\c1nnc(-c2cccs2)o1)/c1ccccc1 | -260 | -5 | 4 | -155 | -128 | -95 | -199 | / | /
Cc1noc(C)c1CSc1nc2[nH]ncc2c(=O)n1-c1ccccc1 | 55* | -7 | 23 | 69* | 39 | 32 | 55* | 68* | 61*
CC(C)OCCCNC(=O)c1c(N)n(/N=C/c2ccccn2)c2nc3ccccc3nc12 | 44* | 37 | 21 | 64* | 39 | 12 | 37* | 52* | 63*
C[C@]12c3[nH]c4ccccc4c3CCN1C(=O)C(CC(=O)NCCCn1ccnc1)C[C@@H]2C(=O)N1CCOCC1 (stereo partly drawn) | 1 | -10 | -3 | 2 | -12 | 2 | / | / | /
CCOc1ccc(NC(=O)CN(C)S(=O)(=O)c2ccc(-c3ccc(=O)[nH]n3)s2)cc1 | 4 | -8 | 2 | 13 | 1 | -3 | / | / | /
CC(Oc1ccc2ccccc2c1)C(=O)NNC(=O)Nc1ccccc1F (stereo not drawn) | 14 | -7 | -11 | 4 | 7 | 1 | / | / | /
O=C(Nc1nc2ccccc2[nH]1)c1ccc(Cl)cc1 | -320 | 22 | 24 | -8 | -140 | -73 | -342 | / | /
COc1ccc(Nc2nccc(-c3cccc(N)c3)n2)cc1 | -273 | 28 | -85 | 65* | -117 | -130 | -177 | -13 | /
Cc1cc(/C=C2\Cc3ccccc3C2=O)c(C)n1-c1ccccc1 | -310 | 14 | 2 | 80* | -24 | 16 | -193 | 64* | 73*
Cc1ccc(C(CCNC(C)c2cccs2)c2ccco2)cc1 (stereo not drawn) | 7 | 11 | 3 | 22 | -17 | -7 | / | / | /
O=c1[nH]c(NC2CCN(S(=O)(=O)c3ccccc3C(F)(F)F)CC2)nc2c1CCCC2 | 44* | / | / | 27 | 36 | -14 | 26 | / | /
SMILES | 697 NFkB inh | CSC inhib | Beta cell apopt | Mdm2 MdmX PPI | Jurkat NFkB inh | Gli-Sufu block | 697 NFkB conf | Mdm2 MdmX conf | FLuc counter
CCCCC(NC(=O)Cc1c(C)c2cc3c(-c4ccccc4)coc3c(C)c2oc1=O)C(=O)O (stereo not drawn) | -11 | 19 | -5 | -18 | -15 | -16 | / | / | /
COc1cccc(/C=C2\SC(=S)N(CCCC(=O)NC3=NCCS3)C2=O)c1 | 42* | 14 | -9 | 63* | 14 | 4 | 51* | 15 | /
CCc1c(C)sc(NC(=O)C2CC2c2ccccc2)c1C(N)=O (stereo not drawn) | -488 | 27 | 1 | 57* | -78 | -4 | -269 | 73* | 55*
COc1cccc(/C=C2/SC(=S)N(CCCC(=O)Nc3ccc(O)cc3)C2=O)c1 | 80* | 8 | -11 | 100* | -8 | 49 | 74* | 85* | 3
CC(=O)Nc1ccc(Nc2nc(-c3sc(NC(C)=O)nc3C)cs2)cc1 | 41* | 2 | -12 | 58* | 22 | -22 | 26* | 23 | /
O=C(CCNC(=O)c1ccc(Br)cc1)NC1CCCc2ccccc21 (stereo not drawn) | -364 | 50 | 1 | 88* | -51 | -6 | -327 | 89* | 46*
Cc1cccc2nc(COc3ccc(-c4ccccc4)cc3)cn12 | i | 52 | / | 63* | -27 | / | -450 | 30 | 78*
COc1ccc(/C=C2/SC(=S)N(CCCC(=O)Nc3ccc(O)cc3)C2=O)cc1OC | 45* | 22 | -18 | 90* | -19 | 12 | 43* | 48* | 30
Cc1ccc(NC(=O)c2nc[nH]c2C(=O)NCCCNC(=O)c2[nH]cnc2C(=O)Nc2ccc(C)cc2)cc1 | 36* | 113* | 38 | 68* | -145 | -4 | 16 | 32 | /
CCCN1C(=O)c2ccccc2NC1c1ccc(OC)cc1O (stereo not drawn) | -310 | 41 | 3 | 64* | 0 | 23 | -292 | 54* | 72*
O=C(Nc1ccc(NC(=O)C2CC2)cc1)c1cccs1 | 7 | -1 | 5 | -33 | -77 | -60 | / | / | /
S=c1[nH]nc(-c2ccccc2)n1/N=C/c1ccc(-c2ccccc2Cl)o1 | i | 102* | 7 | 90* | -12 | 15 | -263 | 90* | 54*
O=C(C[C@H]1C/C=C\C[C@@H](Cc2ccc(F)cc2)C(=O)O[C@H](c2ccccc2)CNC1=O)N[C@@H](CO)Cc1ccccc1 | 20 | / | 2 | -2 | 3 | -5 | / | / | /
Cc1ccc(-c2nnc(SCC(=O)N/N=C/c3ccc(C(=O)O)cc3)n2C2CCCCC2)cc1 | 6 | -6 | -6 | -18 | 6 | 33 | / | / | /
COc1ccc(OC)c(NC(=O)c2nc(S(=O)(=O)Cc3ccccc3)ncc2Cl)c1 | -441 | 106* | 80* | 100* | 49 | 34 | -203 | 93* | 51*

Screens deposited in PubChem BioAssay by several laboratories.
